In the supplement of paper PMC8728848:
The sample as a whole holds a higher share of the strongest signals than the screen did.

Columns and labels:
Assay in all cases: glycan array binding signal (z-score within array); higher = stronger binding
Details in all cases: glycan notation: IUPAC condensed, linker removed
[1] = molecular target: Fuc(a1-2)Gal(b1-3)GalNAc(b1-3)Gal
Outline: (§1)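 Negative Z-scores can be read as non-binding. The Z-score is calculated within each array and then averaged across arrays of one protein sequence at different concentrations or buffers and across linkers. Arrays, 3228 in all, were curated from the Consortium for Functional Glycomics database and kept only where the protein sequence was available.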

[2] = molecular target: Fuc(a1-2)Gal(b1-4)Fuc(a1-3)]GlcNAc(b1-2)Man(a1-3)[Fuc(a1-2)Gal(b1-4)[Fuc(a1-3)]GlcNAc(b1-2)Man(a1-6)]Man(b1-4)GlcNAc(b1-4)GlcNAc
Outline: as §1

[3] = molecular target: Fuc(a1-2)[Gal(a1-3)]Gal(b1-4)GlcNAc(b1-3)GalNAc
Outline: as §1

[4] = molecular target: Fuc(a1-2)[GalNAc(a1-3)]Gal(b1-3)GalNAc(a1-3)[Fuc(a1-2)]Gal(b1-4)GlcNAc
Outline: as §1

[5] = molecular target: Fuc(a1-2)[GalNAc(a1-3)]Gal(b1-4)GlcNAc(b1-3)Gal(b1-4)GlcNAc(b1-3)Gal(b1-4)GlcNAc
Outline: as §1

[6] = molecular target: Fuc(a1-3)[Gal(b1-4)]GlcNAc(b1-2)Man
Outline: as §1

Gal(a1-3)Gal(b1-3)GlcNAc = molecular target: Gal(a1-3)Gal(b1-3)GlcNAc
Outline: as §1

[7] = molecular target: Gal(a1-3)Gal(b1-4)[Fuc(a1-3)]GlcNAc(b1-2)Man(a1-3)[Gal(a1-3)Gal(b1-4)[Fuc(a1-3)]GlcNAc(b1-2)Man(a1-6)]Man(b1-4)GlcNAc(b1-4)GlcNAc
Outline: as §1

[8] = molecular target: Gal(b1-3)GalNAc(a1-3)[Fuc(a1-2)]Gal(b1-4)GlcNAc
Outline: as §1

[9] = molecular target: Gal(b1-3)GlcNAc(b1-2)Man(a1-3)[Gal(b1-3)GlcNAc(b1-2)Man(a1-6)]Man(b1-4)GlcNAc(b1-4)[Fuc(a1-6)]GlcNAc
Outline: as §1

[10] = molecular target: Gal(b1-3)GlcNAc(b1-3)Gal(b1-4)Glc
Outline: as §1

[11] = molecular target: Gal(b1-3)GlcNAc(b1-3)Gal(b1-4)GlcNAc(b1-6)[Gal(b1-3)GlcNAc(b1-3)]Gal(b1-4)Glc
Outline: as §1

[12] = molecular target: Gal(b1-3)GlcNAc(b1-3)Gal(b1-4)[Fuc(a1-3)]GlcNAc(b1-6)[Gal(b1-3)GlcNAc(b1-3)]Gal(b1-4)Glc
Outline: as §1

[13] = molecular target: Gal(b1-3)[Fuc(a1-4)]GlcNAc(b1-2)Man
Outline: as §1

[14] = molecular target: Gal(b1-4)GlcNAc(b1-2)Man(a1-3)Man(b1-4)GlcNAc(b1-4)GlcNAc
Outline: as §1

[15] = molecular target: Gal(b1-4)GlcNAc(b1-2)Man(a1-3)[GlcNAc(b1-4)][Gal(b1-4)GlcNAc(b1-2)Man(a1-6)]Man(b1-4)GlcNAc(b1-4)GlcNAc
Outline: as §1

[16] = molecular target: Gal(b1-4)GlcNAc(b1-3)Gal(b1-4)GlcNAc(b1-3)Gal(b1-4)GlcNAc(b1-3)Gal(b1-4)GlcNAc(b1-2)Man(a1-3)[Gal(b1-4)GlcNAc(b1-3)Gal(b1-4)GlcNAc(b1-3)Gal(b1-4)GlcNAc(b1-3)Gal(b1-4)GlcNAc(b1-2)Man(a1-6)]Man(b1-4)GlcNAc(b1-4)GlcNAc
Outline: as §1

Gal3S(b1-4)Glc6S = molecular target: Gal3S(b1-4)Glc6S
Outline: as §1

[17] = molecular target: Gal3S(b1-4)[Fuc(a1-3)]Glc6S
Outline: as §1

Gal3S6S(b1-4)GlcNAc6S = molecular target: Gal3S6S(b1-4)GlcNAc6S
Outline: as §1

Gal6P(b1-4)GlcNAc = molecular target: Gal6P(b1-4)GlcNAc
Outline: as §1

Gal6S(b1-3)GlcNAc6S = molecular target: Gal6S(b1-3)GlcNAc6S
Outline: as §1

[18] = molecular target: GalNAc(b1-3)Gal(a1-4)Gal(b1-4)GlcNAc
Outline: as §1

GalNAc(b1-4)Gal(b1-4)Glc = molecular target: GalNAc(b1-4)Gal(b1-4)Glc
Outline: as §1

[19] = molecular target: GlcNAc(a1-4)Gal(b1-4)GalNAc
Outline: as §1

[20] = molecular target: GlcNAc(a1-4)Gal(b1-4)GlcNAc(b1-3)Gal(b1-4)GlcNAc
Outline: as §1

[21] = molecular target: Man(a1-2)Man(a1-2)Man(a1-6)[Man(a1-3)]Man
Outline: as §1

Neu5Ac(a2-3)Gal = molecular target: Neu5Ac(a2-3)Gal
Outline: as §1

[22] = molecular target: Neu5Ac(a2-3)Gal(b1-3)GlcNAc(b1-2)Man(a1-3)[Neu5Ac(a2-3)Gal(b1-3)GlcNAc(b1-2)Man(a1-6)]Man(b1-4)GlcNAc(b1-4)GlcNAc
Outline: as §1

[23] = molecular target: Neu5Ac(a2-3)Gal(b1-4)GlcNAc(b1-2)[Neu5Ac(a2-3)Gal(b1-4)GlcNAc(b1-4)]Man(a1-3)[GlcNAc(b1-4)][Neu5Ac(a2-3)Gal(b1-4)GlcNAc(b1-2)[Neu5Ac(a2-3)Gal(b1-4)GlcNAc(b1-6)]Man(a1-6)]Man(b1-4)GlcNAc(b1-4)GlcNAc
Outline: as §1

B1: Clec2 (Mus musculus), Q9JL99 (protein)
chain: MQDEDGYITLNIKPRKQALSSAEPASSWWRVMALVLLISSMGLVVGLVALGIMSVTQQKYLLAEKENLSATLQQLAKKFCQELIRQSEIKTKSTFEHKCSPCATKWRYHGDSCYGFFRRNLTWEESKQYCTEQNATLVKTASQSTLDYIAERITSVRWIGLSRQNSKKDWMWEDSSVLRKNGINLSGNTEENMNCAYLHNGKIHPASCKERHYLICERNAGMTRVDQLL
B1 was tested, and the “glycan array binding signal (z-score)” value [1] was 9.47, the “glycan array binding signal (z-score)” value [2] was 3.96 and the “glycan array binding signal (z-score)” value [3] was -0.063. For the same binder, the “glycan array binding signal (z-score)” value [4] was -0.388, the “glycan array binding signal (z-score)” value [5] was -0.74 and the “glycan array binding signal (z-score)” value [6] was 0.349. For the same binder, the “glycan array binding signal (z-score)” value (Gal(a1-3)Gal(b1-3)GlcNAc) was 3, the “glycan array binding signal (z-score)” value [7] was 6.06 and the “glycan array binding signal (z-score)” value [8] was -0.939. The “glycan array binding signal (z-score)” value [9] was -0.411, the “glycan array binding signal (z-score)” value [10] was 0.433 and the “glycan array binding signal (z-score)” value [11] was -0.864. For the same binder, the “glycan array binding signal (z-score)” value [12] was -0.993, the “glycan array binding signal (z-score)” value [13] was 3.5 and the “glycan array binding signal (z-score)” value [14] was -0.472. For the same binder, the “glycan array binding signal (z-score)” value [15] was -0.464, the “glycan array binding signal (z-score)” value [16] was -0.166 and the “glycan array binding signal (z-score)” value (Gal3S(b1-4)Glc6S) was 3.71. For the same binder, the “glycan array binding signal (z-score)” value [17] was 1.03, the “glycan array binding signal (z-score)” value (Gal3S6S(b1-4)GlcNAc6S) was 4.08 and the “glycan array binding signal (z-score)” value (Gal6P(b1-4)GlcNAc) was 3.62. For the same binder, the “glycan array binding signal (z-score)” value (Gal6S(b1-3)GlcNAc6S) was 3.2, the “glycan array binding signal (z-score)” value [18] was 0.28 and the “glycan array binding signal (z-score)” value (GalNAc(b1-4)Gal(b1-4)Glc) was 1.12. For the same binder, the “glycan array binding signal (z-score)” value [19] was -0.598, the “glycan array binding signal (z-score)” value [20] was -0.749 and the “glycan array binding signal (z-score)” value [21] was -0.215. The “glycan array binding signal (z-score)” value (Neu5Ac(a2-3)Gal) was 0.604, the “glycan array binding signal (z-score)” value [22] was 3.51 and the “glycan array binding signal (z-score)” value [23] was -0.711.
